The results in this text go back to PubChem BioAssay (NCATS).

Assay [1] can be described thus: qHTS of pediatric cancer cell lines to identify multiple opportunities for drug repurposing: Confirmatory screen for A673 cells (AID 1347110).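 Note: cells exposed to compound for 48 h before the viability read; nearly all actives have a fitted effect of over 65% in size.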 Note: potency is the fitted concentration of half-maximal effect. In short, it runs like this: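 qHTS titration format: primary MIPE 0.78 nM-46 µM (11 pts), NPC 0.59 nM-46 µM; confirmation 11 pts. 48 h, CTG luminescence.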
(Quantitative high-throughput screening tests each substance at several concentrations.)

Assay [2] in a line: qHTS of pediatric cancer cell lines to identify multiple opportunities for drug repurposing: Confirmatory screen for SK-N-MC cells (AID 1347111).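 Note: cells exposed to compound for 48 h before the readout; nearly all actives have a fitted effect of over 70% in size.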 Note: potency is the fitted concentration of half-maximal effect. In short, it runs like this: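 Seed 500-1,000 cells/well; rest 5 h at 37 degrees C. Pin-transfer compounds, 11-point titration. Incubate 48 h. Add CellTiter-Glo, 15 min RT, read luminescence.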
Assay [3] can be described thus: qHTS of pediatric cancer cell lines to identify multiple opportunities for drug repurposing: Confirmatory screen for BT-12 cells (AID 1347112).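 Note: viability read after 48 h of compound exposure; nearly all actives have a fitted effect of over 55% in size.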 In short, it runs like this:
(§1)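 Cells (500-1,000/well) rested 5 h, then received compounds for 48 h; metabolically active cells were measured by CellTiter-Glo luminescence. Final concentrations spanned up to 46 µM (MIPE, 11-point) or 0.59 nM-46 µM (NPC, 8-point) in primary screens, 11-point in follow-ups.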

Assay [4] is described as follows: qHTS of pediatric cancer cell lines to identify multiple opportunities for drug repurposing: Confirmatory screen for LAN-5 cells (AID 1347113). Note: nearly all actives have a fitted effect of over 65% in size. In short, it runs like this:
as §1

Assay [5] is described as follows: qHTS of pediatric cancer cell lines to identify multiple opportunities for drug repurposing: Confirmatory screen for NB-EBc1 cells (AID 1347115).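 Note: cells exposed to compound for 48 h before the viability read; nearly all actives have a fitted effect of over 45% in size.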 Note: potency is the fitted concentration of half-maximal effect. The procedure, abridged:
as §1

The nature of assay [6]: qHTS of pediatric cancer cell lines to identify multiple opportunities for drug repurposing: Confirmatory screen for SJ-GBM2 cells (AID 1347116). Note: nearly all actives have a fitted effect of over 60% in size. Note: potency is the fitted concentration of half-maximal effect. In short, it runs like this:
(§2)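 Viability measured as metabolically active cells via CellTiter-Glo luminescence following 48 hours of compound exposure, 11-point dilutions in confirmatory testing. 500-1,000 cells/well plated 5 hours before dosing; controls were DMSO and 2.3 µM bortezomib.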

Assay [7] can be described thus: qHTS of pediatric cancer cell lines to identify multiple opportunities for drug repurposing: Confirmatory screen for BT-37 cells (AID 1347117). Note: nearly all actives have a fitted effect of over 55% in size. The procedure, abridged: as §1
The nature of assay [8]: qHTS of pediatric cancer cell lines to identify multiple opportunities for drug repurposing: Confirmatory screen for TC32 cells (AID 1347118).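 Note: cells exposed to compound for 48 h before the read; nearly all actives have a fitted effect of over 65% in size.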 Note: potency is the fitted concentration of half-maximal effect. The procedure, abridged:
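Measured quantity: luminescence from CellTiter-Glo, reflecting metabolically active TC32 cells following 48 h of compound. Curves came straight from multi-point titrations, with 8 or 11 points in primary and 11 in confirmatory screening.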

Assay [9] in a line: qHTS of pediatric cancer cell lines to identify multiple opportunities for drug repurposing: Confirmatory screen for control Hh wild type fibroblast cells (AID 1347121). Note: nearly all actives have a fitted effect of over 70% in size. In short, it runs like this:
as §1

Assay [10] in a line: qHTS of pediatric cancer cell lines to identify multiple opportunities for drug repurposing: Confirmatory screen for RD cells (AID 1347124).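 Note: cells exposed to compound for 48 h before viability readout; nearly all actives have a fitted effect of over 65% in size.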 In short, it runs like this:
as §1

Assay [11] in a line: qHTS of pediatric cancer cell lines to identify multiple opportunities for drug repurposing: Confirmatory screen for Rh30 cells (AID 1347126). Note: nearly all actives have a fitted effect of over 55% in size. Note: potency is the fitted concentration of half-maximal effect. In short, it runs like this: as §1
A short description of assay [12]: qHTS of pediatric cancer cell lines to identify multiple opportunities for drug repurposing: Confirmatory screen for SK-N-SH cells (AID 1347129).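 Note: cells exposed to compound for 48 h before viability read; nearly all actives have a fitted effect of over 60% in size.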 Note: potency is the fitted concentration of half-maximal effect. In short, it runs like this:
as §1

Assay [13] in a line: qHTS of pediatric cancer cell lines to identify multiple opportunities for drug repurposing: Confirmatory screen for MG 63 (6-TG R) cells (AID 1347119). Note: nearly all actives have a fitted effect of over 55% in size. Note: potency is the fitted concentration of half-maximal effect. The procedure, abridged:
as §1

The nature of assay [14]: qHTS of pediatric cancer cell lines to identify multiple opportunities for drug repurposing: Confirmatory screen for Rh18 cells (AID 1347125). Note: nearly all actives have a fitted effect of over 55% in size. The procedure, abridged:
as §1

The nature of assay [15]: qHTS of pediatric cancer cell lines to identify multiple opportunities for drug repurposing: Confirmatory screen for OHS-50 cells (AID 1347128). Note: potency is the fitted concentration of half-maximal effect. The procedure, abridged:
as §1

Assay [16] deals with N-terminal Xaa-Pro-Lys N-methyltransferase 1 (Homo sapiens) (UniProt Q9BV86). Description: qHTS Assay for Inhibitors of N-terminal methyltransferase 1 (NTMT1): LOPAC validation of the NTMT1 SAHH-coupled ThioGlo3 Assay (AID 1347143).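 Note: SAH from peptide methylation measured as thiol fluorescence via SAHH coupling and ThioGlo3; nearly all actives have a fitted effect of over 70% in size.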 Note: potency is the fitted concentration of half-maximal effect. The procedure, abridged:
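Inhibition of NTMT1 methylation of peptide SPKRIA is followed by converting SAH with SAHH and labelling the released thiol with ThioGlo3. Plates are read at 340/450nm before and 30 min after reagent addition, both at room temperature.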

Assay [17] has as its system Zika virus NS2B-NS3 protease (unlinked). Description: Optimization of GU AMC qHTS for Zika virus inhibitors: Unlinked NS2B-NS3 protease assay (AID 1347151). Note: nearly all actives have a fitted effect of over 80% in size. Note: potency is the fitted concentration of half-maximal effect. In short, it runs like this: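 Unlinked protease (25 nM final); buffer 10 mM Tris-HCl pH 8.0 + 0.01% Tween 20; AMC substrate; 15 min RT, dark; Δfluorescence normalized to no-inhibitor/no-enzyme controls; 4-parameter Hill fit.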

Assay [18] in a line: qHTS of pediatric cancer cell lines to identify multiple opportunities for drug repurposing: Confirmatory screen for DAOY cells (AID 1347114). Note: nearly all actives have a fitted effect of over 65% in size. Note: potency is the fitted concentration of half-maximal effect. In short, it runs like this: as §2
The nature of assay [19]: qHTS of pediatric cancer cell lines to identify multiple opportunities for drug repurposing: Confirmatory screen for U-2 OS cells (AID 1347122). Note: nearly all actives have a fitted effect of over 65% in size. Note: potency is the fitted concentration of half-maximal effect. The procedure, abridged: as §1
For assay [20], the target named is Furin (Homo sapiens) (UniProt P09958). Description: Furin counterscreen qHTS for Zika virus inhibitors (AID 1347149).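 Note: purified recombinant full-length human furin enzyme at 5 nM; fluorescence gain from furin cutting a BOC-RVRR-AMC peptide substrate over 15 min; top concentration of the series differs between compounds; nearly all actives have a fitted effect of over 70% in size.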 The procedure, abridged:
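Fluorogenic cleavage of BOC-RVRR-AMC (2 microM final, Km ~15 µM) was monitored (ex 340, em 450 nm) at 37C after 15 min RT preincubation of 5 nM furin with compounds in HEPES pH 7.0 buffer with CaCl2 and Triton X-100. Percent inhibition was fitted to a 4-parameter Hill curve.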
Background: The purpose of a counterscreen is to sort out artefacts and off-target activity.

Structures are written as SMILES. Results filed as inconclusive are left out. The source made the active and inactive calls. Calls come from the whole dose curve; as a rule, active = well fitted curve in the direction sought with a large enough effect; inconclusive = small, poorly fitted or top-dose-only effect, or another doubt; inactive = no such curve, though single readings can be large; an effect the other way counts as inactive or inconclusive.

Sequence of N-terminal Xaa-Pro-Lys N-methyltransferase 1 (Homo sapiens) (Q9BV86 whole entry, looked up): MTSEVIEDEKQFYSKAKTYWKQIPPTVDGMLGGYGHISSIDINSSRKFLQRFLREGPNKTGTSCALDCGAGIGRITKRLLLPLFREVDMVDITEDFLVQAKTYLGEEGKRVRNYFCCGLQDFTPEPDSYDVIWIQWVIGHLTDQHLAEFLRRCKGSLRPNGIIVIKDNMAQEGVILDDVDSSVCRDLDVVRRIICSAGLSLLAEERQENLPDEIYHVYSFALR
Sequence of Furin (Homo sapiens) (P09958 whole entry, looked up): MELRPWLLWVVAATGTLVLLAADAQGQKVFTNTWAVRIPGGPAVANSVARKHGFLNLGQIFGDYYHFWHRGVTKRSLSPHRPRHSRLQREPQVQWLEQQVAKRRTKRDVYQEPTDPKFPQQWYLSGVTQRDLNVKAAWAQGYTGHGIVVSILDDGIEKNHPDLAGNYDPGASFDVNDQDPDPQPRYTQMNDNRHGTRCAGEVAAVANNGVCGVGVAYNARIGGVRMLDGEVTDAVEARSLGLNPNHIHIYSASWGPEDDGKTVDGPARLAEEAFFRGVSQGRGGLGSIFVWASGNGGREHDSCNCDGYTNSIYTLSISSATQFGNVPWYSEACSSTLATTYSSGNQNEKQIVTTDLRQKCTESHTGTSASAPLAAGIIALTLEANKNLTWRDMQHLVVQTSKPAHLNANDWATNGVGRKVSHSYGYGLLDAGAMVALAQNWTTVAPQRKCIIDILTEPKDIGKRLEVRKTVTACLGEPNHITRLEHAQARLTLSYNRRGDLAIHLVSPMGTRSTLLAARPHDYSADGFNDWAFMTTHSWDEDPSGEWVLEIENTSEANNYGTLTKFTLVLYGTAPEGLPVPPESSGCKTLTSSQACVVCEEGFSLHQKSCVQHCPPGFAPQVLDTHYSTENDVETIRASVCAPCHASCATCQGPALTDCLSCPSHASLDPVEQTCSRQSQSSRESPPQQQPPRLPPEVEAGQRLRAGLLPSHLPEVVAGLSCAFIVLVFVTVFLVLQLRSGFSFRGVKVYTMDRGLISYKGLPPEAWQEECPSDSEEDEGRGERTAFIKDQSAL

As to `Cc1c(C)c2c(c(C)c1O)CCC(C)(COc1ccc(CC3SC(=O)NC3=O)cc1)O2` (stereo not given), the Potency entry in [1], in [2], in assay [3], in assay [4], in assay [5] and in assay [6] was “inactive” each time. The Potency entry in [7], in assay [8], in assay [9], in [10], in assay [11] and in assay [12] was “inactive” throughout.
In the case of `Nc1nc2ccc(OC(F)(F)F)cc2s1`, the Potency in assay [1], in [13] and in [15] was 18.5 µM (active) in each case. For the same compound, the Potency result in assay [2], in [3], in assay [5], in assay [6], in assay [8] and in assay [9] was “inactive” throughout. Besides, the Potency result in [10], in [14], in [11], in [12], in assay [16] and in assay [17] was “inactive” each time.
As to `Nc1nc2[nH]cc(CCc3ccc(C(=O)N[C@@H](CCC(=O)O)C(=O)O)cc3)c2c(=O)[nH]1`, the figures for the Potency in assay [1], in assay [2] and in assay [8] were 2.33 µM (active), 0.147 µM (active) and 0.465 µM (active), respectively. The Potency entry in assay [3], in assay [4], in assay [18], in assay [5], in assay [9] and in [19] was “inactive” each time. For the same compound, the Potency entry in assay [10], in assay [14], in assay [11], in assay [15] and in assay [12] was “inactive” throughout.
On to `CCCS(=O)(=O)Nc1ccc(F)c(C(=O)c2c[nH]c3ncc(-c4ccc(Cl)cc4)cc23)c1F`, for which the Potency in [1] was 16.5 µM (active); in assay [2] it was 23.3 µM (active); in assay [8], 18.5 µM (active); in assay [19], 23.3 µM (active). Further, the Potency entry in assay [3], in assay [5], in [9], in [10] and in assay [12] was “inactive” in each case.
Regarding `Cc1cn[nH]c1`, the Potency result in assay [1], in assay [2], in [3], in [4], in assay [18] and in assay [5] was “inactive” in each case. The Potency result in [6], in assay [7], in assay [8], in assay [9], in [19] and in assay [10] was “inactive” throughout. Further, the Potency result in assay [14], in assay [11], in [15], in assay [12] and in [17] was “inactive” throughout.
Turning to `O=NN(CCCl)C(=O)NCCCl`, the Potency was 16.5 µM (active) in assay [1] and 20.8 µM (active) in assay [13]. The Potency result in assay [3], in [4], in [18], in [6], in assay [9] and in assay [19] was “inactive” throughout. In addition, the Potency result in [10], in assay [14], in [11], in [15], in assay [12] and in [17] was “inactive” throughout.
Take `CNC[C@H](O)c1cccc(O)c1`: the Potency result in assay [16] and in assay [17] was “inactive” each time.
As for `CC(C)(Sc1ccc(CCN(CCCCC2CCCCC2)C(=O)NC2CCCCC2)cc1)C(=O)O`, the Potency result in [16] and in assay [20] was “inactive” each time. In assay [17], the Potency is 15 µM (active).
As to `Cc1[nH]c(=O)c(C#N)cc1-c1ccc2nccn2c1`, the Potency was 50.1 µM (active) in assay [16] and 21.2 µM (active) in assay [17]. The Potency result in [20] was “inactive”.
With `Cc1cnc(NC(=O)C2=C(O)c3ccccc3S(=O)(=O)N2C)s1`, the Potency entry in assay [16] and in assay [17] was “inactive” throughout.
As to `Nc1ccc(S(=O)(=O)Nc2ccnn2-c2ccccc2)cc1`, the Potency result in [16] and in assay [17] was “inactive” throughout.
For the compound `Cc1oncc1C(=O)Nc1ccc(C(F)(F)F)cc1`, the Potency in assay [2] is 7.37 µM (active). The Potency entry in assay [3], in assay [4], in assay [18], in [5], in [7] and in assay [9] was “inactive” in each case. The Potency entry in assay [19], in assay [14], in [11], in [15], in assay [12] and in [16] was “inactive” throughout. The Potency result in assay [17] was “inactive”.
`CCc1cncnc1N1CCN(Cc2nc3ccc(C(F)(F)F)cc3[nH]2)CC1`: the Potency result in [16] and in assay [17] was “inactive” each time.
On to `COc1cccc2cc(-c3nc(C4CCC(C(=O)O)CC4)n4ncnc(N)c34)[nH]c12` (stereo not given), for which the Potency entry in assay [2], in [5], in [7], in assay [8], in [9] and in assay [10] was “inactive” each time. The Potency entry in [15] was “inactive”. The Potency in assay [11] was 10.4 µM (active); in assay [12], 10.5 µM (active).
Regarding `Cc1cccc(-c2[nH]c(C(C)(C)C)nc2-c2ccc3nccnc3c2)n1`, the Potency result in assay [16] and in assay [17] was “inactive” throughout.
For the compound `NC(=O)c1ccc(I)c([N+](=O)[O-])c1`, the Potency is 55.1 µM (active) in assay [2], 61.8 µM (active) in assay [18], 39 µM (active) in assay [8] and 55.4 µM (active) in assay [12]. In addition, the Potency result in assay [3], in [4], in assay [5], in assay [6], in [7] and in assay [13] was “inactive” throughout. Moreover, the Potency result in assay [9], in assay [19], in assay [10], in assay [14] and in assay [15] was “inactive” in each case.
With `CN(C)c1ccc(C2Nc3ccc4ccccc4c3C3=C2C(=O)CC(C)(C)C3)cc1Br` (stereo not given), the Potency in assay [2] was 19.1 µM (active); in assay [5], 42.7 µM (active); in assay [6], 8.27 µM (active); in [8] it was 15.1 µM (active); in assay [13] it was 7.59 µM (active). For the same compound, the Potency entry in assay [3], in assay [4], in assay [18], in assay [9] and in assay [10] was “inactive” each time.
